# High-throughput results from PubChem.
# Rows were chosen to be rich in hits. Some 2.8% of all compounds tested hit in one or more screens of this group.
# SENP8 block-1 = human SENP8 protease inhibitors, primary screen, biochemical, fluorescence, Nedd8 protein substrate, uHTS; inhibition, % at 20 µM; AID 602440, 2012; recombinant SENP8; Sentrin-specific protease 8 (Homo sapiens), Q96LD8; 360,000 compounds, 0.64% hits; in the data active = inhibition mostly above about 40%, no sharp cut-off; inactive = mostly below about 27%
# Target sequence (Q96LD8 whole entry, looked up): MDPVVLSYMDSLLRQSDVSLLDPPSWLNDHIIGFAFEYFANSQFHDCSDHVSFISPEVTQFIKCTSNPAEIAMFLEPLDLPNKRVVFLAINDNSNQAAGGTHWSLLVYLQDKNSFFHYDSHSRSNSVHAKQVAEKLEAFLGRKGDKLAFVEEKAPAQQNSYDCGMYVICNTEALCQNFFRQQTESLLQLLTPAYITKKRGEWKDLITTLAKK
# HSP90 inh = HSP90 inhibitors, primary screen, cell lysate, luminescence; inhibition, % at 5.6 µM; Rabbit reticulocyte lysate, luciferase refolding luminescence, 3 h; 290,000 compounds, 0.91% hits; Heat shock protein HSP 90 (rabbit reticulocyte lysate; luciferase refolding);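 active = inhibition above the screen-wide mean plus 3 SD, computed separately per campaign, cut at about 16% in these data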;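 note: inhibitors lower the luminescence because luciferase stays unfolded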
# SENP7 inh = SENP7 protease inhibitors, primary screen, biochemical, luminescence, uHTS | 330,000 compounds, 1.5% hits | Sentrin-specific protease 7 (Homo sapiens), Q9BQF6 | recombinant SENP7, Z-RLRGG-aminoluciferin luminescence, 40 min | inhibition, % at 5 µM | AID 434973, 2010;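 active = inhibition above about 50% at the single test dose, limit read from the data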
# SENP6 block = SENP6 protease inhibitors, primary screen, biochemical, luminescence, uHTS. 330,000 compounds, 1.8% hits. Sentrin-specific protease 6 (Homo sapiens), Q9GZR1. Recombinant SENP6 catalytic domain, aminoluciferin luminescence. inhibition, % at 10 µM;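 active = inhibition above about 50% at the single tested dose, limit read from the data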
# SENP8 block-2 = SENP8 protease inhibitors, primary screen, biochemical, luminescence; 330,000 compounds, 1.2% hits; purified SENP8, Z-RLRGG-aminoluciferin cleavage; inhibition, % at 10 µM; in the data active = inhibition above about 50%
# SENP8 confirm = SENP8 protease inhibitors, retest, confirmation, biochemical, luminescence, single concentration. 6,200 compounds, 40% hits. Recombinant SENP8, Z-RLRGG-aminoluciferin luminescence, 60 min. inhibition, % at 12.5 µM. shares compounds with SENP7 inh;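 active = mean inhibition across replicates above about 50%, limit read from the data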
# SENP6 conf = SENP6 protease inhibitors, confirmation, biochemical, luminescence, single concentration. shares compounds with SENP7 inh. inhibition, % at 12.5 µM. 6,200 compounds, 58% hits. recombinant SENP6, Z-RLRGG-aminoluciferin luminescence
# SENP7 conf = SENP7 protease inhibitors, retest, confirmation, biochemical, luminescence, single concentration. shares compounds with SENP7 inh. recombinant SENP7, Z-RLRGG-aminoluciferin luminescence, 40 min. inhibition, % at 12.5 µM. 6,200 compounds, 69% hits
# Casp3 select = caspase-3 protease inhibitors, confirmation, selectivity assay for SENP inhibitor project, biochemical, single concentration; shares compounds with SENP7 inh; purified caspase-3, Z-DEVD-aminoluciferin luminescence, 60 min; inhibition, % at 12.5 µM; 6,200 compounds, 60% hits; AID 488918, 2010;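 active = mean inhibition above about 50%, limit read from the data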
# Target sequence (P42574 28-227 limits assumed): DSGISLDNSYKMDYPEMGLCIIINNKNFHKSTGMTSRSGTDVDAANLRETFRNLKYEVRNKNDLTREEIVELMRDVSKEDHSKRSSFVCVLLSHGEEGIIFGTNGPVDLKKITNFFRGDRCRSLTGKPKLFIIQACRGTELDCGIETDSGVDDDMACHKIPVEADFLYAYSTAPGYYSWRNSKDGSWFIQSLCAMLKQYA
# Luc interf = interferes with luciferase luminescence in SENP counter-screen | shares compounds with SENP7 inh | Pre-incubated SENP8/Z-RLRGG-aminoluciferin, luciferase luminescence interference | inhibition, % at 12.5 µM | 6,200 compounds, 39% hits;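 active = mean inhibition above about 50% when retested at one dose, limit read from the data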
# Numbers stand for hits; – = inactive; · = no result given.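 Rule for the calls, unless noted: active = mean inhibition above about 50% in the one-dose retest (limit read from the data); inactive = the rest.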
SMILES,SENP8 block-1,HSP90 inh,SENP7 inh,SENP6 block,SENP8 block-2,SENP8 confirm,SENP6 conf,SENP7 conf,Casp3 select,Luc interf
O=C(CCC(=O)N1CCSc2ccccc21)Nc1cccc(F)c1,–,–,–,–,–,·,·,·,·,·
COCCOC(=O)c1c(N)n(CCCN2CCOCC2)c2nc3ccccc3nc12,–,–,–,–,–,·,·,·,·,·
Cc1ccccc1NC(=O)Nc1nc2ccc(S(C)(=O)=O)cc2s1,–,–,51,–,–,–,–,–,–,–
Cc1[nH]n(C(N)=S)c(=O)c1N=Nc1ccc(S(=O)(=O)N2CCCCCC2)cc1,–,–,–,73,–,51,–,–,–,–
CC(C)(C)c1ccccc1N=Cc1ccc2ccccc2n1,–,–,–,–,–,·,·,·,·,·
Oc1ccc(/C=N/NC(=S)N/N=C/c2ccc(O)cc2)cc1,–,–,–,61.9,–,54.5,51.7,75.6,84.9,59.1
Fc1ccc2nc(Nc3ccccc3)sc2c1,–,–,72,–,64,81,81,95,58,82
COc1ccccc1CNc1ccc2nnc(CCNC(=O)c3ccccc3)n2n1,–,–,–,–,–,·,·,·,·,·
CCSc1nnc(NC(=O)c2ccco2)s1,–,–,–,–,–,·,·,·,·,·
COc1cccc(NC(=O)C(C)C)c1,–,·,–,–,–,·,·,·,·,·
Cc1cc(NC(=O)Nc2ccccc2F)ccc1Br,–,–,95.5,80.4,87.7,76.2,92.3,101.7,86.5,64.4
COC(=O)c1ccccc1NC(=O)c1cccnc1,–,–,–,–,–,·,·,·,·,·
c1ccc(Nc2nc(-c3cccs3)cs2)nc1,–,–,83,92,94,96,97,102,88,94
CC(=O)c1ccc(N2CCN(C(=O)c3ccco3)CC2)c(F)c1,–,–,–,–,–,·,·,·,·,·
O=C1/C(=C\c2cccnc2)CCc2ccccc21,–,–,–,74.4,–,74.9,62.6,–,–,84.3
Cc1ccc(-c2nnc(-c3cccs3)o2)cc1,–,–,81,–,68,72,87,99,86,–
COC(=O)c1ccc(/C=C/c2ccc3cccc(OC(C)=O)c3n2)cc1,–,–,91,95,87,79,90,98,86,–
O=C(c1ccccc1)c1nnc(-c2ccccc2F)o1,–,–,97,85,90,79,96,99,90,–
CNc1nc(-c2ccc(Cl)cc2)cs1,–,–,–,62,–,54,58,82,51,–
CCOC(=O)c1nn(-c2ccccc2)cc1O,–,–,–,–,–,·,·,·,·,·
COc1ccc(C(=O)Nc2cnccn2)cc1[N+](=O)[O-],–,–,–,–,–,·,·,·,·,·
COc1cccc(NC(=O)c2cnn(-c3ccccc3)c2C)c1,–,–,84.7,82.4,78.4,–,85.0,98.1,89.0,86.2
Cc1cc2nn(-c3ccccc3)nc2cc1NC(=O)c1cccs1,–,–,–,–,–,·,·,·,·,·
COc1cc(C(=O)Oc2ccc3ccc(O)cc3c2)cc(OC)c1OC,–,–,–,–,–,·,·,·,·,·
COc1ccc(NC(=O)c2cc3ccccn3n2)cc1,–,–,69,71,58,77,75,94,88,79
SMILES,SENP8 block-1,HSP90 inh,SENP7 inh,SENP6 block,SENP8 block-2,SENP8 confirm,SENP6 conf,SENP7 conf,Casp3 select,Luc interf
O=[N+]([O-])c1ccc(N/N=C/c2cccc(O)c2O)cc1,–,–,–,78,59,–,–,84,–,68
COCC(=O)Nc1cc(C(=O)Nc2ccccc2C)ccc1Cl,–,–,–,–,–,·,·,·,·,·
O=C(N/C(=C\c1ccccc1Cl)C(=O)N1CCOCC1)c1ccc([N+](=O)[O-])cc1,–,–,–,–,–,·,·,·,·,·
CCc1cc(C(=O)Nc2ccc(OC)nc2)sc1C,–,·,–,–,–,·,·,·,·,·
Cc1ccc(CCN2CC(C(=O)NCc3ccc4c(c3)OCO4)CC2=O)cc1 (stereo not given),–,–,–,67,–,–,–,–,–,–
COc1ccc(S(=O)(=O)N2CCN(c3ncccn3)CC2)cc1[N+](=O)[O-],–,–,–,–,–,·,·,·,·,·
COC(=O)c1oc2ccc(Cl)cc2c1N,–,–,–,53.3,–,–,–,69.1,58.3,–
N#Cc1sc2nc(-c3ccccc3)cc(-c3ccco3)c2c1N,–,–,–,85.5,93.0,–,–,–,–,–
CCC(=O)Nc1cccc(C(=O)OCc2cccc([N+](=O)[O-])c2)c1,–,–,·,·,·,·,·,·,·,·
COc1cccc(NC(=O)c2ccccc2)c1,–,·,51,–,–,–,–,77,73,51
CNC(=O)c1sc2nc(-c3ccc(OC)cc3)cn2c1C,–,–,–,–,–,·,·,·,·,·
Cc1ccnc(NC(=O)Nc2cccc(F)c2)c1,–,–,94,93,73,56,72,89,72,–
C/C(=N\NC(=O)c1cccs1)c1ccc2ccccc2c1,–,–,–,–,–,·,·,·,·,·
c1ccc2oc(SCc3nc4ccccc4s3)nc2c1,–,–,–,–,–,·,·,·,·,·
COC(=O)[C@@H](N)Cc1ccc(O)cc1,·,–,–,–,–,·,·,·,·,·
NC(=O)CSc1nnc(-c2ccc(S(=O)(=O)N3CCCCC3)cc2)n1-c1ccccc1,–,–,–,–,–,·,·,·,·,·
O=C(Nc1cc(C(F)(F)F)ccc1Cl)C(Sc1nnc(-c2cccs2)o1)c1ccccc1 (stereo not given),–,–,–,81.4,75.7,–,–,–,–,–
Cc1occc1C(=O)N/N=C/C(Br)=C/c1ccccc1,–,–,88.5,91.6,84.2,66.1,91.7,99.0,88.4,–
COc1cccc(NC(=O)c2ccc(OC(F)(F)F)cc2)c1,–,·,94,88,85,66,79,98,87,–
